The source made the active and inactive calls.
Experiment: changes in parasitized red cell lysis, either direction – P. falciparum Indochina, OD700, 3 h, PSAC antagonist project, primary screen (AID 1156)
Conditions: P. falciparum-infected erythrocytes, osmotic lysis, higher = more signal, called active from +8 up or from −8 down

z-score, inactive:
OCCCC1=CC(c2ccc(CN3CCCC3)cc2)N(Cc2sc3ccccc3c2Cl)CC1 (configuration not stated) 0.314
CC(C)C(CO)N1C(=O)[C@@H]2C3C(=O)OCCC/C=C\[C@H]3OC23C=CCN(C(C)(C)C)C(=O)[C@@H]13 (some centres not stated) 0.441
O=c1n(-c2ccccc2)c(=O)n2n1CC(COc1ccccc1)=C([C@H](O)CCc1ccccc1)[C@@H]2CO 0.076
CC(C)C(=C=CC[C@H](O)c1cccc(OCCO)c1)C[C@H](O)c1cc(Cl)cc(Cl)c1O 0.667
CC(C)(C)OC(=O)CC[C@]1(C(=O)NCC(O)CO)N=C(c2ccc(OCCCO)cc2)O[C@H]1c1ccccc1 (some centres not stated) 2.61
COC(=O)[C@@]1(Cc2ccccc2)[C@H]2c3cc(C(=O)N(C)C)n(CCc4ccc(O)c(OC)c4)c3C[C@H]2CN1C(=O)c1ccccc1 -0.692
C=CCNC(=O)[C@@H]1[C@H]2C(=O)O[C@H](c3ccccc3)[C@H](c3ccccc3)N2[C@H](c2ccc(O)cc2)[C@@]12C(=O)N(C(=O)OCCOC)c1ccc(C#CC3(O)CCCCCC3)cc12 0.469
CCCC[C@@H]1C[C@H]1[C@@H](NC(=O)c1cccs1)c1ccc(C(F)(F)F)cc1 0.247
COCCOC(=O)N1C(=O)[C@@]2(c3cc(C#Cc4ccc(OC)cc4)ccc31)[C@H](c1ccccc1OCCO)N1[C@H](c3ccccc3)[C@H](c3ccccc3)OC(=O)[C@H]1[C@@H]2C(=O)N1CCCCCCC1 0.338
Cc1ccccc1C(O)C1C=CC2C(=O)N(C)C(=O)C2N1N(c1ccccc1)c1ccccc1 (configuration not stated) 0.625
Cc1ccc(S[C@]2(C(=O)NCC(F)(F)F)CC(=O)N(Cc3ccccc3C(F)(F)F)[C@@H]2c2ccc(CO)cc2I)cc1 1.1
CC(C)N1C(=O)C[C@@](C(=O)NCCCN(C)C)(c2ccc([N+](=O)[O-])cc2)[C@H]1c1ccc(CO)cc1 1.82
CCOc1cc(C(O)C2C=CC3C(=O)N(c4ccccc4)C(=O)C3N2Nc2ccc(C#N)cc2)ccc1O (configuration not stated) 0.743
CN(C)C(=O)[C@@]1(Cc2ccccc2CN=[N+]=[N-])N=C(c2ccc(OCCCO)cc2)O[C@H]1c1ccccc1CN=[N+]=[N-] 0.589
C=CC[C@]1(C(=O)O)COC(c2ccc(OCCCO)cc2)=N1 0.472
C=CCC(OC(C)=O)[C@@H]1[C@@H](N(Cc2cccc3ccccc23)C(=O)Cc2ccc(OC)cc2)c2cc(OCCCO)ccc2N1C(=O)c1ccc2ccccc2n1 (some centres not stated) 0.714
CCOC(=O)C[C@H]1[C@H](OC(=O)Cc2ccc3c(c2)OCO3)[C@@H](NC(=O)CC(C)C)c2cc(OCCCO)ccc2N1C(=O)Cc1ccc(OC)cc1 -1.07
[N-]=[N+]=NCc1ccccc1C[C@@]1(C(=O)NCc2ccccc2)N=C(c2ccc(OCCCO)cc2)O[C@@H]1c1ccccc1N=[N+]=[N-] 2.4
O=C1C2C=CC(C(O)c3ccc(F)cc3)N(n3cnnc3)C2C(=O)N1Cc1ccccc1 (configuration not stated) 0.987
NC(=O)NCC#Cc1ccc2c(c1)[C@]1(C(=O)N2)[C@H](C(=O)NC[C@H](O)c2ccccc2)[C@H]2C(=O)O[C@H](c3ccccc3)[C@H](c3ccccc3)N2[C@@H]1c1ccc(OCCO)cc1 1.55
O=C1O[C@H](c2ccccc2)[C@H](c2ccccc2)N2[C@H]1[C@@H](C(=O)N1CCN(c3ncccn3)CC1)[C@]1(C(=O)Nc3ccc(C#CC4(O)CCCCCC4)cc31)[C@H]2c1ccc(OCCO)cc1 1.76
CCOc1cc(C(O)C2C=CC3C(=O)N(C)C(=O)C3N2Nc2ccccc2)ccc1O (configuration not stated) 0.42
CN(C)CCCNC(=O)[C@@H]1c2ccccc2C(=O)N(Cc2ccccc2Cl)[C@H]1c1ccc(CO)cc1 1.68
[N-]=[N+]=NCc1ccccc1[C@H]1OC(c2ccc(OCCCO)cc2)=N[C@@]1(CCS(=O)(=O)c1ccccc1)C(=O)N1CCCCC1 3.2
O=C1NC(=O)C2C1C=CC(C(O)c1ccco1)N2Nc1ccccn1 (configuration not stated) -0.314
CCCCC(O)C1C=CC2C(=O)N(c3ccccc3)C(=O)C2N1Nc1ccc(C(C)C)cc1 (configuration not stated) 0.39
C=CC[C@@]1(C(=O)N2CCOCC2)N=C(c2ccc(OCCCO)cc2)O[C@@H]1c1ccccc1CN=[N+]=[N-] 1.61
